Sampled rows, rich in hits. Any-hit rate of the full collection: about 19%.
HT1080-NT tox: kills 2HG-producing HT-1080-NT fibrosarcoma cells; 360,000 compounds, 1.6% hits; HT-1080-NT fibrosarcoma viability, CellTiter-Glo ATP luminescence, 48 h; AID 686970; Potency, µM (top dose mostly 46.1 µM), most hits filed as cytotoxic;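 also: NT is the 2HG producing partner of a matched IDH1 knockdown line; nearly all actives have a fitted effect of over 55% in size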
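Fibrosarcoma NT cells, 750 per well in 5% FBS RPMI, were exposed to compound for 48 hours. Viability: CellTiter-Glo luminescence.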
IL1B secr inh: inhibitors of inflammasome signaling (IL-1 beta secretion). THP-1 LPS/ATP IL-1B secretion, AlphaLISA, 16 h; stronger effect = lower value. activity change, % at 57.5 µM. 360,000 compounds, 4.7% hits; in the data active = activity change below about -50%; inconclusive = mostly about -30% to -49%
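THP-1 cells pretreated 1 hr with compounds (up to 57.5 uM final), then stimulated with LPS (250 ng/mL final) plus ATP (1.25 mM final); secreted IL-1B measured by AlphaLISA after 16 hr, decreased signal indicating inhibition.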
HT1080 IDH1KD tx: kills HT-1080 cells with IDH1 knockdown. HT-1080 IDH1 knockdown viability, ATP luminescence, 48 h. Potency, µM (doses to about 46.1 µM), actives largely listed as cytotoxic. 360,000 compounds, 2% hits. AID 686971
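Viability of IDH1-knockdown HT-1080 fibrosarcoma cells was assessed by CellTiter-Glo after 48 h at 37 °C with titrated compound; concentration-effect curves were classified by fit quality and response size.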
TDP1 cell CPT: growth inhibition of DT40 Tdp1-/-;hTDP1 cells with camptothecin (screen for TDP1 inhibitors) | chicken DT40 Tdp1-/-;hTDP1 cells + 20 nM CPT, ATP luminescence, 48 h | Potency, µM (series often up to 46.2 µM), hits mostly inhibitors | 420,000 compounds, 12% hits | AID 686979; also: nearly all actives have a fitted effect of over 55% in size
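Chicken DT40 Tdp1-/- cells complemented with human TDP1, 400 cells/well, exposed to compounds plus 20 nM camptothecin for at least 48 h at 37 C; viability read as ATP content by CellTiter-Glo luminescence.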
DT40 TDP1 no CPT: qHTS for Inhibitors of human tyrosyl-DNA phosphodiesterase 1 (TDP1): qHTS in cells in absence of CPT; DT40 Tdp1-/- hTDP1 cells, no CPT, ATP luminescence, 48 h; Potency, µM (doses to about 46.2 µM), actives largely listed as inhibitors; 420,000 compounds, 15% hits; also: nearly all actives have a fitted effect of over 55% in size
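Luminescent ATP content (CellTiter-Glo) served as the growth readout. Knockout chicken DT40 cells expressing human TDP1 were exposed to compounds without camptothecin for a minimum 48 hr at 37 °C.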
Numbers stand for hits; . = inactive; ? = inconclusive; / = no result shown; [ ] = dose if it differs, or a comment. Unless noted, calls follow the shape of the dose curve; as a rule, active = well fitted curve in the direction sought with a large enough effect; inconclusive = small, poorly fitted or top-dose-only effect, or another doubt; inactive = no such curve, though single readings can be large; an effect the other way counts as inactive or inconclusive.

SMILES | HT1080-NT tox | IL1B secr inh | HT1080 IDH1KD tx | TDP1 cell CPT | DT40 TDP1 no CPT
CCOc1c(Br)cc(C2CC(=O)Nc3cc4c(cc32)OCO4)cc1OC (stereo unspecified) | / | / | / | 2.9µM | 4.6µM
O=C(O)c1ccccc1C(=O)Nc1ccc(-n2ccc(C(F)(F)F)n2)cc1 | . | . | . | . | .
COc1ccc(NC(=O)Cn2c(=O)oc3cc(S(=O)(=O)N4CCCC4)ccc32)cc1 | . | . | . | . | .
O=C(CSc1nc2c([nH]c3ccccc32)c(=O)n1-c1ccc(F)cc1)NCc1ccccc1 | / | / | / | . | .
CCOc1nc(-c2ccccc2)ncc1Oc1ccccc1 | . | / | . | . | .
CCCCN(CC)C(=O)c1nn(-c2ccc(OC)cc2)c(=O)c2c1c1ccccc1n2C | / | / | / | ? | 23.1µM
Cc1ccc(Cn2c(C(=O)O)cc3sccc32)cc1 | . | . | . | . | .
O=C(Nc1cc(Cl)ccc1Cl)c1cc(S(=O)(=O)NCCc2ccccc2)ccc1F | / | / | / | ? | 16µM
COC(=O)c1ccc(C(=O)OC)c(NC(=O)c2c(-c3ccccc3)c(-c3ccccc3)nn(C)c2=O)c1 | / | / | / | ? | 14.6µM
Cc1nc2sc(-c3ccccc3)cc2c(=O)n1N | . | . | . | ? | ?
CCOc1ccc(CC(=O)N2CCc3cc(OC)c(OC)cc3C2COc2ccc3c(C)cc(=O)oc3c2)cc1 (stereo unspecified) | / | / | / | . | .
Cn1c(C(=O)NCc2ccc(F)cc2)cc2c(=O)n(C)c3ccccc3c21 | / | / | / | . | .
CCN1CCN(c2nc(C)c3c(n2)CC(C)CC3=O)CC1 (stereo unspecified) | . | . | . | . | .
O=C(CSc1nnc(CNc2ccc(F)cc2)n1CC1CCCO1)Nc1ccccc1 (stereo unspecified) | . | . | . | 21µM | ?
CCCCCCCCCCOC(=O)Cn1c(COc2ccc(Cl)cc2)[n+](C)c2ccccc21 | . | -72 | . | 4.1µM | 4.6µM
Cn1c(=O)c2cc(NC(=O)NCCc3ccccc3)ccc2n1Cc1ccccc1 | . | . | . | . | ?
COCCCn1c(=N)c(C(=O)NCc2cccnc2)cc2c(=O)n3cccc(C)c3nc21 | / | / | / | . | ?
Cc1ccccc1OCC(O)CN1CCN(CCN2C(=O)c3cccc4cccc(c34)C2=O)CC1 (stereo unspecified) | . | -87 | . | ? | ?
Cc1cc(=O)[nH]c(SCC(=O)Nc2nc(-c3ccccc3)c(-c3ccccc3)o2)n1 | . | . | . | . | .
CCCCc1c(O)nc(SCC(=O)c2ccccc2)n(-c2ccccc2)c1=O | . | . | . | 2.9µM | 2.6µM
COc1cccc(-c2c(-c3cc(OC)cc(OC)c3)n(C)c3ccc(-c4ccc5cc[nH]c5c4)cc23)c1 | . | . | . | 18.4µM | ?
CCN(CC)C(=O)C1=C(C)N(CCC2=CCCCC2)C(=O)C(CC(=O)NCc2ccco2)C1 (stereo unspecified) | . | . | . | ? | ?
CCN(CC)S(=O)(=O)c1ccc(N2CC(C(=O)NCc3ccco3)CC2=O)cc1 (stereo unspecified) | . | . | . | . | .
O=C(c1ccc2nc[nH]c2c1)N1CCc2ccccc2C1 | . | . | . | . | .
Cc1ccc(-c2nc3ccccc3nc2-c2ccccc2)cc1 | . | . | . | ? | 14.6µM
SMILES | HT1080-NT tox | IL1B secr inh | HT1080 IDH1KD tx | TDP1 cell CPT | DT40 TDP1 no CPT
CCN(CCCNC(=O)c1cc2c(=O)n(C)c3ccccc3c2s1)Cc1ccccc1 | / | / | / | 14.6µM | 20.6µM
O=C(COc1ccccc1)NC(NC(=S)Nc1ccccc1O)C(Cl)(Cl)Cl (stereo unspecified) | . | . | ? | ? | .
Cc1c(C=O)c2ccccc2n1CC(=O)NC(C)c1ccccc1 (stereo unspecified) | . | . | . | ? | 23µM
COc1ccc2[nH]c(=O)c(CN(Cc3ccco3)Cc3nnnn3Cc3ccccc3)cc2c1 | . | . | . | 21µM | 16µM
CN(C)CCNCc1ccc(OC2CCCC2)cc1 | . | . | . | ? | ?
Cc1cc(-n2c(C)nc3ccccc3c2=O)ccc1NC(=O)c1ccccc1[N+](=O)[O-] | / | / | / | 18µM | 16µM
COc1ccc(CNC(=O)Nc2nc(C(N)Cc3ccc(Cl)cc3)cs2)cc1 (stereo unspecified) | ? | ? | 16µM | 23µM | 18µM
Cc1ccc(/C=C/C(=O)c2ccccc(=O)c2O)c(C)c1 | 20.6µM | -103.6 | 18.4µM | 14.6µM | 20.6µM
Cc1ccc(N2CCn3c2nc2c3c(=O)n(C/C=C/c3ccccc3)c(=O)n2C)cc1C | / | / | / | . | .
CC(=O)c1ccc(-c2cnc3c(NC=O)cc(-c4ccc(C(=O)N5CCOCC5)cc4)cn23)cc1 | ? | . | ? | 16µM | 21µM
Cc1cccc(NC(=O)c2ccc([N+](=O)[O-])s2)c1C | . | . | . | 15µM | 21µM
C#CCOCCOCCOCCNc1nc(N2CCOCC2)nc(N2CCN(C(=O)CCCCCCCCCCNC(=O)[C@@H]([C@H](C)CC)n3cc(CCCCCN)nn3)CC2)n1 | . | . | . | ? | ?
Cc1nc2ccccc2c(=O)n1-c1cccc(NC(=O)c2cccs2)c1 | . | -51 | . | ? | ?
CN(CCCNC(=O)c1ccc(/C=N/O)nc1)CCCN(C)Cc1ccccc1 | . | . | . | ? | 23µM
Cc1nc(SCc2cccc(Cl)c2)nc2c1CCCC2 | / | / | / | . | .
O=C(N/N=C/C=C/c1ccccc1)c1n[nH]c2c1CCC2 | 1.84µM | . | 1.3µM | 1.64µM | 0.82µM
Cc1ccc(Nc2nnc(-c3ccccc3N)o2)cc1C | . | . | . | . | .
CC(C)(C)c1ccc(C(=O)O/N=C(\N)c2ccccc2)cc1 | . | . | . | ? | 13µM
N#C/C(=C\c1ccc2c(c1)OCCO2)C(=O)Nc1ccc(C(=O)O)cc1 | . | . | . | . | .
COc1ccc(NC(=O)C2CCN(S(=O)(=O)c3ccc(N4CCCC4=O)cc3)CC2)c(OC)c1 | . | . | . | ? | .
COc1cc(/C=N/NC(=O)c2cc(-c3cccc(OC(C)C)c3)nc3ccccc23)ccc1O | ? | . | ? | ? | 2.1µM
Cc1ccc(C)c(N2CCN(C(=O)c3ccc4nc(N5CCOCC5)sc4c3)CC2)c1 | . | . | . | ? | 13µM
Cc1ccc(C(=O)Nc2cc(C(C)C)c(O)c(C(C)C)c2)cc1 | . | . | . | ? | ?
Cc1ccc(S(=O)(=O)Nc2ccc(C(=O)N3CCCC3)cc2)cc1 | . | . | . | . | .
COc1ccc(C(=O)Nc2ccccc2C(=O)NC2CC2)c(OC)c1OC | . | . | . | . | ?
Cc1ccccc1Cn1nc(C)c(NC(=O)C2(C)CC2(Cl)Cl)c1C (stereo unspecified) | . | . | . | . | .
Cc1cccc(NC(=O)Cn2c(O)c(N=NC(=O)c3ccccc3O)c3ccccc32)c1 | ? | . | ? | . | 4.61µM
COc1cccc2sc(NC(=O)c3ccc(Br)s3)nc12 | ? | . | ? | . | ?
